Screening results: PubChem, National Center for Advancing Translational Sciences (NCATS)
Most compounds without a hit are left out; they make up all but 20% or so of the library.
Cycloheximide cs: counter-screen hit for Shiga toxin inhibitors, cycloheximide. cell reporter, cycloheximide protein synthesis inhibition counterscreen. max response, %. 300,000 tested, 12% active. AID 2314; in the data active means max response mostly above about 13%, no sharp cut-off; inactive means mostly below about 14%; further: read at 38.3 µM for the half of the compounds with a filed dose
Pf growth 48h: inhibits P. falciparum growth in the first generation, 48 h; P. falciparum luciferase growth in erythrocytes, 48 h; Potency, µM (titrated, usually from 28.7 µM), usual class: inhibitors; 310,000 tested, 5.9% active; AID 504832
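Parasite viability was followed by luminescence of a genomically integrated firefly luciferase. Cultures held 0.1% parasitemia at 2% hematocrit (final), incubated under 5% CO2 at 37 C.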
Shiga toxin inh: Shiga toxin inhibition; Vero cells, Shiga toxin protein synthesis inhibition reporter; inhibition, % at 38.7 µM; 290,000 tested, 9.2% active; AID 2315; in the data active means inhibition mostly above about 28%, no sharp cut-off; inactive means mostly below about 43%
Pf growth 96h: P. falciparum growth inhibition at 96 hour, primary screen for plastid delayed-death inhibitors; AID 504834; 320,000 tested, 6.9% active; P. falciparum luciferase reporter growth, 96 h; Potency, µM (doses to about 28.7 µM), actives largely listed as inhibitors
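Delayed-death screen, second-generation endpoint: infected erythrocytes, 2% hematocrit, 0.05% parasitemia final; 96 hours at 37 C, 5% CO2; luciferase detection reagent; luminescence decrease equals reduced growth.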
HCMV antiviral: blocks human cytomegalovirus replication; activity change, negative = inhibition, % at 57.5 µM; HFF cells, HCMV-luciferase reporter, 72 h; active compounds read low; 410,000 tested, 4.5% active; AID 1259415; in the data active means activity change below about -60%; inconclusive means no clear call, values can overlap the other calls; inactive means above about -39%
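Human foreskin fibroblasts infected with luciferase-reporter HCMV at MOI 1 PFU/cell, compounds at two doses. Luciferase measured 72 h post infection; normalized to buffer-only basal and Salinomycin (10uM) controls.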
Of the large screens only hits and unclear results are named; the others gave an inactive call. Unless noted, the call rests on the fitted dose curve; in most records, active means well fitted inhibition curve with a large enough effect; inconclusive means small, poorly fitted or top-dose-only effect, or another doubt; inactive means no such curve, though single readings can be large or run the other way.

CN(C)N(C(=O)c1cc(-c2cccs2)nn1-c1ccccc1)C1CCS(=O)(=O)C1 (stereo unspecified)	Pf growth 48h inconclusive, Pf growth 96h 5.2µM (no result: Cycloheximide cs, Shiga toxin inh)
CC(C)(C)NC(=O)C(c1ccccn1)N(C(=O)c1csnn1)C1CCCC1 (stereo unspecified)	none
CN(C)c1ccc(-c2nc(-c3cccs3)c(-c3cccs3)[nH]2)cc1	none (no result: Cycloheximide cs, Pf growth 48h, Shiga toxin inh, Pf growth 96h)
O=C(NCC1CC1)c1ccc2c3n(nc2c1)-c1ccccc1CO3	Cycloheximide cs 30, Shiga toxin inh 92
CC(C)c1ccc(OCC(=O)Nc2ccc(OC(F)(F)F)cc2)cc1	Pf growth 96h inconclusive
Fc1ccc2[nH]c3c(NCCN4CCOCC4)ncnc3c2c1	Pf growth 48h 3.3µM, Pf growth 96h 4.1µM (no result: HCMV antiviral)
COc1ccc(-n2ccn3c(CC(C)(C)CC(=O)O)nnc3c2=O)cc1	none (no result: Cycloheximide cs, Pf growth 48h, Shiga toxin inh, Pf growth 96h)
Nc1c2c(nc3ccccc13)CCCC2=O	Cycloheximide cs 16.5
COc1cccc(N2CCN(c3ccc4nnc(CCC(=O)N5CCC(C)CC5)n4n3)CC2)c1	Pf growth 48h 8.3µM
N/C(=N\OC(=O)C1CCCCC1)c1ccc(Cl)cc1	Cycloheximide cs 28, Pf growth 96h inconclusive
CCCc1ccc(Oc2cc(C)nc(N3CCOCC3)n2)cc1	none
O=C(NNc1nc2ccc(F)cc2s1)c1cccc(F)c1	Cycloheximide cs 42, Pf growth 48h inconclusive, Shiga toxin inh 85, Pf growth 96h inconclusive, HCMV antiviral -81
Cc1onc(-c2c(F)cccc2Cl)c1C(=O)O/N=C(\N)c1ccc([N+](=O)[O-])o1	Pf growth 48h 8.28µM, Shiga toxin inh 36.4, Pf growth 96h 11.7µM, HCMV antiviral -62.4
Cc1cccc(-c2nc3c4ccccc4nc(N4CCN(c5cccc(Cl)c5)CC4)n3n2)c1	HCMV antiviral -61.5 (no result: Cycloheximide cs, Pf growth 48h, Shiga toxin inh, Pf growth 96h)
Cc1nn(CC(=O)NCCCN2CCCCC2C)c(=O)c2cccn12 (stereo unspecified)	HCMV antiviral inconclusive
COC(=O)c1ccc(CSc2nc3c(cnn3-c3ccc(F)cc3)c(=O)[nH]2)o1	Pf growth 96h inconclusive
CCc1ccc(S(=O)(=O)NCc2cccs2)cc1	HCMV antiviral -66
CC(=O)NCC(=O)OCC(=O)c1ccc2ccccc2c1	none (no result: Pf growth 48h)
Cc1c(C(=O)N2CC(C(=O)N3CCCCC3)Oc3ccccc32)oc2ccccc12 (stereo unspecified)	Pf growth 48h inconclusive, Pf growth 96h 13µM (no result: Cycloheximide cs, Shiga toxin inh)
CC(=O)N1CCCC1c1nc2ccccc2n1Cc1ccccc1F (stereo unspecified)	none (no result: Cycloheximide cs, Pf growth 48h, Shiga toxin inh, Pf growth 96h)
CCOc1cc(C(=O)OCc2ccc(C(=O)OC)o2)cc(Br)c1OC	none (no result: HCMV antiviral)
O=C(Nc1ccc(F)cc1)C(=O)c1c(O)[nH]c2ccc([N+](=O)[O-])cc12	Cycloheximide cs 19.3 (no result: HCMV antiviral)
Cc1cc(C)nc(N/N=C/c2ccccc2OCc2cccc(Br)c2)n1	Cycloheximide cs 14, Pf growth 96h inconclusive
O=C(Nc1ccc2ccccc2c1)[C@@H]1C[C@H]1[C@@H](NP(=O)(c1ccccc1)c1ccccc1)c1ccccc1	Pf growth 48h 9.3µM, Pf growth 96h inconclusive
COC(=O)c1ccc(C(=O)OC)c(NC(=O)/C=C/C(=O)O)c1	Cycloheximide cs 11
COCCN1C(=O)c2ccccc2C(C(=O)NCc2ccco2)C1c1c[nH]c2ccccc12 (stereo unspecified)	Pf growth 48h inconclusive
O=C(CCNC(=O)C1CCN(S(=O)(=O)c2ccccc2)CC1)NCc1ccc(Cl)cc1Cl	Pf growth 96h inconclusive, HCMV antiviral -75
Clc1ccc2[nH]c3c(NCCN4CCOCC4)ncnc3c2c1	Pf growth 48h 3.7µM
COC(=O)c1ccc(CSc2nc(-c3ccccc3)cs2)o1	Cycloheximide cs 22
CCOc1ccc(NC(=O)CN(C)C(=O)CCNC(=O)c2ccco2)cc1OCC	none (no result: Cycloheximide cs, Shiga toxin inh)
CCOc1cccc(/C=N/NS(=O)(=O)c2ccc(C)c([N+](=O)[O-])c2)c1O	none
Cc1ccc(S(=O)(=O)N2CCN(CCNC(=O)C(=O)Nc3ccc(F)cc3)CC2)cc1	HCMV antiviral -67
CCOc1ccc(Nc2oc(-c3ccc(COc4ccccc4C)o3)nc2C#N)cc1	HCMV antiviral -71 (no result: Cycloheximide cs, Pf growth 48h, Shiga toxin inh, Pf growth 96h)
COc1ccc(/C=C2\OC(=S)N(C)C2=O)cc1	Cycloheximide cs 11, Pf growth 96h inconclusive
Cn1c(C(=O)NCCCN2CCOCC2)cc2c(=O)n(C)c3ccccc3c21	none (no result: Pf growth 48h)
Cc1cccc(NC(=O)CN2C(=O)COc3ccc(S(=O)(=O)N4CCC(C)CC4)cc32)c1C	none (no result: Cycloheximide cs, Pf growth 48h, Shiga toxin inh, Pf growth 96h)
CC(=O)c1ccc(N2CCN(C(=O)C3CCCN(S(=O)(=O)c4cnc[nH]4)C3)CC2)cc1 (stereo unspecified)	Cycloheximide cs 22, Pf growth 48h inconclusive, Pf growth 96h 5.9µM
CSc1ccccc1OCc1cc(C(=O)N(C)Cc2ccc3nsnc3c2)no1	Cycloheximide cs 52, Shiga toxin inh 100
Cc1cc(C)n2c(SCC(=O)N3CCN(S(=O)(=O)c4ccc(Cl)cc4)CC3)nnc2n1	Pf growth 48h inconclusive, Pf growth 96h inconclusive, HCMV antiviral -73
CSc1ccc(NC(=O)C2CCN(c3ncccn3)CC2)cc1	none (no result: Cycloheximide cs, Pf growth 48h, Shiga toxin inh, Pf growth 96h)
Cc1cc(C)c2oc(C(=O)Nc3nnc(C(C)C)s3)cc(=O)c2c1	HCMV antiviral -66
COC(CNC(=S)Nc1ccc([N+](=O)[O-])cc1)OC	Cycloheximide cs 14, Shiga toxin inh active
Cc1cccc(C)c1NC(=O)CNC(=O)CCNC(=O)c1ccco1	none (no result: Cycloheximide cs, Shiga toxin inh)
CC(=O)c1ccc(N2CCN(C(=O)C3CCN(S(=O)(=O)c4ccc5c(c4)CC(C)N5C(C)=O)CC3)CC2)cc1 (stereo unspecified)	Pf growth 48h inconclusive, Pf growth 96h inconclusive
CCOC(=O)c1c(C)n(CCNC(C)=O)c2ccc(OC)cc12	none (no result: Pf growth 96h)
C/C(=N/Oc1nc(C)cc(C)n1)c1ccc(Br)cc1	none (no result: Pf growth 48h)
Cc1cccc(CC(=O)c2c[nH]c3ccccc23)c1	Shiga toxin inh 51
Cn1cc(CN2CCN(c3ncccn3)CC2)c(-c2cccc(Cl)c2)n1	none
N#CCC(=O)Nc1ccc(C(=O)Nc2ccc3c(c2)OCO3)cc1	Pf growth 48h inconclusive (no result: Cycloheximide cs, Shiga toxin inh)
